{"source": "the supplement of paper PMC10338343", "note": "± gives the standard deviation."}
{"tested_on": "MILI (PIWIL2) piRISC loaded with L1MC piRNA (26 nt)", "test": "pre-steady-state target cleavage rate (min^-1); guide: L1MC piRNA 5'p-UAACUAAAUACUAUGCAAGCUGUAGG; MIWI and MILI are mouse PIWI proteins and EfPiwi is from a freshwater sponge; tags in brackets are library labels; higher = faster piRNA-guided slicing of the target", "details": "auxiliary factor: 500 nM mouse GTSF1", "outline": "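Cleave-'n-Seq reactions paired 0.1 nM transcribed, DNA-blocked target RNA library with 1 nM active affinity-purified piRISC holding one synthetic guide, plus or minus 500 nM GTSF1 partner protein, in HEPES–potassium acetate buffer at 33 °C for 0–8 or 0–960 min. After sequencing of uncleaved targets and normalisation to depth and weakly complementary targets, the pre-steady-state cleavage rate was taken from a burst-and-steady-state fit. Three trials were pooled, and k3 was capped at 0.0001 min^-1.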"}
{"sequence": "UCCUGCUACAGCUUGCAUAGAAUUUAGUUA", "pre-steady-state target cleavage rate": "0.0612 ± 0.014"}
{"sequence": "UCCUGGAUGUCGAACGAUAGUAAUAAGUUA", "pre-steady-state target cleavage rate": "< 0.0001"}
{"sequence": "UCCUGGAUCUGCUUGCAUAGAAUUUAGUUA", "pre-steady-state target cleavage rate": "0.0261 ± 0.0069"}
{"sequence": "UCCUCCUACAGCUUGGAUAGUAUUUAGAUA", "pre-steady-state target cleavage rate": "0.139 ± 0.019"}
{"sequence": "UCCUGCUACAGCUUGCAAUGUAUUUAGUAA", "pre-steady-state target cleavage rate": "0.124 ± 0.023"}
{"sequence": "UCCUGGAUGACCUUGCAUAGAAUUUAGUUA", "pre-steady-state target cleavage rate": "0.023 ± 0.012"}
{"sequence": "UCCUGGAACAGCUUGCAUAGUUUUAGUUA", "pre-steady-state target cleavage rate": "0.0123 ± 0.0053"}
{"sequence": "UCCUGGAUGUCGAAGCACAGUAUUUAGUUA", "pre-steady-state target cleavage rate": "0.00819 ± 0.0038"}
{"sequence": "UCCUGCUACAGCUUGCAAUGUAUUUAGAAA", "pre-steady-state target cleavage rate": "0.0407 ± 0.013"}
{"sequence": "UCCUGGAUCAGCUUGCAUAGUAUUAUCAAA", "pre-steady-state target cleavage rate": "0.0975 ± 0.021"}
{"sequence": "UCCUGGAUCAGCUAGCAUAGUAUUUUCAAA", "pre-steady-state target cleavage rate": "0.0498 ± 0.013"}
{"sequence": "UCCUGGAUCAGCUUGCAUAGUAUAUAGAAA", "pre-steady-state target cleavage rate": "0.115 ± 0.03"}
{"sequence": "UCCUGGAACAGCUUGCAAAGUAUUUUGUUA", "pre-steady-state target cleavage rate": "0.0942 ± 0.021"}
{"sequence": "UCCUGGAUGUCGAUGCAAUAGUAUUUAGUUA", "pre-steady-state target cleavage rate": "0.00497 ± 0.0023"}
{"sequence": "UCCUGGAUGUCGAACCAUAGAAUUUAGUUA", "pre-steady-state target cleavage rate": "< 0.0001"}
{"sequence": "UCCUGGAUGAGCUUCCAUUGUAUUUAGUUA", "pre-steady-state target cleavage rate": "0.0518 ± 0.016"}
{"sequence": "UCCUGGAUGUCGUUGCAUAGUAAUUAGUAA", "pre-steady-state target cleavage rate": "0.0579 ± 0.013"}
{"sequence": "UCCUGGAACAGCUUGCUUAGUAUUUUCAAA", "pre-steady-state target cleavage rate": "0.0287 ± 0.011"}
{"sequence": "UCCUGGAUGAGCUUGCUAAGUAUUUAGUAA", "pre-steady-state target cleavage rate": "0.0109 ± 0.0046"}
{"sequence": "UCCUGGAUGUCCUUGCAUAGUAUUUUCAUA", "pre-steady-state target cleavage rate": "0.0192 ± 0.0081"}
{"sequence": "UCCUGGAUGUCCUUGCAUAGUAUUUUGAUA", "pre-steady-state target cleavage rate": "0.0211 ± 0.0077"}
{"sequence": "UCCUGGAUGUCGAUGCAUAGUAUUUAUGUUA", "pre-steady-state target cleavage rate": "0.106 ± 0.022"}
{"sequence": "UCCUGGUACAGCUUGCAUAGUAUUAUCUUA", "pre-steady-state target cleavage rate": "0.0311 ± 0.014"}
{"sequence": "UCCUGGAACAGCUUGCAUAGUAUAUACAAA", "pre-steady-state target cleavage rate": "0.0873 ± 0.03"}
